Compound activity as filed in PubChem.
Mdm2-MdmX inh – disrupts the human Mdm2-MdmX interaction | inhibition, % at 8 µM | SaOS-2 split-luciferase Mdm2/MdmX complementation, luminescence | O15151+Q00987 | actives 3% (n = 330,000);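 active = inhibition of at least 50% at 8 µM in the primary screen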
GRIN3A LBD mod – modulates the human NR3A ligand-binding domain | NR3A LBD differential scanning fluorimetry, Tm shift; 0% = protein alone, 100% = glycine-bound protein | Tm shift relative to glycine control, % at 25 µM | actives 2.5% (n = 340,000);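 active = melting temperature shift of at least 10% of the positive control shift, at one fixed dose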
Gli-Sufu antag – antagonists of Gli-Sufu signaling. Sufu-KO-LIGHT fibroblasts, Gli luciferase reporter luminescence. inhibition, % at 5 µM. actives 0.74% (n = 340,000);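 active = inhibition above about 55%, limit read from the data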
Beta cell apopt – beta cell apoptosis inhibition. INS-1E cytokine-induced death, ATP luminescence, 48 h; percent of positive-control rescue, neutral wells zero. protection from apoptosis, % (concentration not given with the values). actives 0.8% (n = 300,000). AID 435005;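 active = Every replicate reaches about 75%, or at least half do and their mean reaches it too, limit read from the data; inconclusive = At least half of replicates reach the limit but their mean does not; inactive = Under half of replicates reach the limit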;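 also: higher means more ATP so stronger rescue from cytokine killing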
CSC inhib – blocks cancer stem cells; cancer stem cell-like cells viability, luminescence; inhibition, % at 7.5 µM; actives 1.1% (n = 300,000); AID 2717; in the data active = inhibition above about 75%; inconclusive = no clear call, values can overlap the other calls; tested in HMLE shEcad cells
MPTP block – inhibitors of mitochondrial permeability transition pore; inhibition, % at 10 µM; isolated mouse mitochondria, Ca2+ swelling absorbance, 30 min; actives 1.4% (n = 360,000);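 active = inhibition of 50% or more, scaled per plate between neutral and stimulator controls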
MPTP counter – Rhodamine 123 counter-screen of mitochondrial pore hits | shares compounds with MPTP block | isolated mitochondria, membrane potential, Rhodamine 123 fluorescence | inhibition, % at 10 µM | actives 78% (n = 5,000); in the data active = inhibition above about 22%
Hits are given with their value. A selection: hits, their analogues and other compounds. The true share with any hit is near 6.6%.

How did CCCCN(C(=O)c1cc(-c2ccco2)nc2ccccc12)c1c(N)n(CCC)c(=O)[nH]c1=O do in these assays?
Mdm2-MdmX inh: inactive; GRIN3A LBD mod: inactive; Gli-Sufu antag: inactive; Beta cell apopt: inactive; CSC inhib: inactive; MPTP block: inactive

How did COc1ccc(CCNC(=O)c2ccccc2NC(=O)C2=C(C)OCCS2)c(OC)c1 do in these assays?
Mdm2-MdmX inh: inactive; GRIN3A LBD mod: inactive; Gli-Sufu antag: inactive; Beta cell apopt: inactive; CSC inhib: inactive; MPTP block: inactive

What do the screens show for `Cc1cc(SCC(=O)N/N=C/c2ccc(O)c(O)c2O)c(C)cc1Br`?
Mdm2-MdmX inh: inactive; GRIN3A LBD mod: 25; Gli-Sufu antag: inactive; Beta cell apopt: inactive; CSC inhib: inactive; MPTP block: 92; MPTP counter: 57

What do the screens show for `CCCCN(C)c1c(C)nc2ccc(C(=O)NCCOc3ccc(OC)cc3)cn12`?
MPTP block: 96; MPTP counter: 78

Results for CCOc1ccc(NC(=S)Nc2ccc(C)c([N+](=O)[O-])c2)cc1 ?
Mdm2-MdmX inh: inactive; GRIN3A LBD mod: inactive; Gli-Sufu antag: inactive; Beta cell apopt: inactive; MPTP block: 86; MPTP counter: 90

How did CCOC(=O)c1c(C)[nH]c(N=Nc2ccc(C)cc2)c1C do in these assays?
Mdm2-MdmX inh: inactive; GRIN3A LBD mod: inactive; Gli-Sufu antag: inactive; Beta cell apopt: inactive; CSC inhib: inactive; MPTP block: inactive

Results for Cc1ccccc1C(=O)N1CCC(C(=O)N(C)CC(=O)Nc2cccc(F)c2)CC1 ?
Mdm2-MdmX inh: inactive; GRIN3A LBD mod: inactive; Gli-Sufu antag: inactive; Beta cell apopt: inactive; CSC inhib: inactive; MPTP block: inactive

Results for CCCCCC/C=C/c1ccc(OC)c([C@H]2[C@H]3C=CC[C@@H](C)[C@@H]3C(=O)N2Cc2ccccc2)c1 ?
Mdm2-MdmX inh: inactive; GRIN3A LBD mod: inactive; Gli-Sufu antag: inactive; Beta cell apopt: inactive; CSC inhib: inactive; MPTP block: inactive

What do the screens show for `Cc1cc(C(=O)OC(C(=O)Nc2cccc(C(F)(F)F)c2)c2ccccc2)c(C)o1` (stereo not drawn)?
Mdm2-MdmX inh: inactive; GRIN3A LBD mod: 13; Gli-Sufu antag: inactive; Beta cell apopt: inactive; CSC inhib: inactive; MPTP block: 68; MPTP counter: 73

Results for C[C@H](NC(=O)c1ccc(Cl)cc1)C(=O)NCCc1ccc(S(N)(=O)=O)cc1 ?
Mdm2-MdmX inh: inactive; GRIN3A LBD mod: inactive; Gli-Sufu antag: inactive; CSC inhib: inactive; MPTP block: inactive

What do the screens show for `O=C1NC(=O)C(=Cc2ccc(Cl)c(Cl)c2)S1`?
GRIN3A LBD mod: inactive; Gli-Sufu antag: inactive; MPTP block: 73; MPTP counter: 92

How did COc1cc(NC(=O)c2ccccc2)ccc1NC(=O)c1cc2ccccc2o1 do in these assays?
Mdm2-MdmX inh: inactive; GRIN3A LBD mod: inactive; Gli-Sufu antag: inactive; Beta cell apopt: inactive; CSC inhib: inactive; MPTP block: inactive

What do the screens show for `O=C(c1ccc(O)cc1)c1ccc(C(=O)c2ccc(O)cc2)cc1`?
Mdm2-MdmX inh: inactive; GRIN3A LBD mod: inactive; Gli-Sufu antag: inactive; Beta cell apopt: inactive; CSC inhib: inactive; MPTP block: 69; MPTP counter: 34

Results for C[C@H]1c2cccc(O)c2C(O)=C2C(=O)[C@]3(O)C(O)=C(C(N)=O)C(=O)[C@@H](N(C)C)[C@@H]3[C@@H](O)[C@@H]21 ?
Mdm2-MdmX inh: inactive; GRIN3A LBD mod: inactive; Gli-Sufu antag: inactive; Beta cell apopt: inactive; CSC inhib: inactive; MPTP block: 80; MPTP counter: inactive

How did CCN(CC)c1ccc2nc3c4ccccc4c(=O)cc-3oc2c1 do in these assays?
Mdm2-MdmX inh: inactive; GRIN3A LBD mod: inactive; Gli-Sufu antag: inactive; Beta cell apopt: inactive; CSC inhib: inactive

How did CC1(C(=O)Nc2cccc(C#N)c2)CCN1C(=O)Cc1ccc(-c2ccccc2)cc1 (stereo not drawn) do in these assays?
MPTP block: 92; MPTP counter: 85

How did CCCc1nc(SCC(=O)N2CCOCC2)c2c(C)c(C)sc2n1 do in these assays?
Mdm2-MdmX inh: inactive; GRIN3A LBD mod: inactive; Gli-Sufu antag: inactive; Beta cell apopt: inactive; CSC inhib: inactive; MPTP block: inactive
